Laboratory results published in PubChem BioAssay (NCATS).
Records with an inconclusive call do not appear. Activity calls are given as the source filed them. Calls come from the whole dose curve; as a rule, active = well fitted inhibition curve with a large enough effect; inconclusive = small, poorly fitted or top-dose-only effect; inactive = flat fitted curve, though single readings scatter.

Columns and labels:
Test in all cases: qHTS profiling for inhibitors of Plasmodium falciparum proliferation (AID 504749); note: nearly all actives have a fitted effect of over 60% in size
Conditions in all cases: P. falciparum in erythrocytes, SYBR Green DNA, 72 h; series mostly up to 28.7 µM
CP194 = system: CP194
Summary of the method: (§1)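 P. falciparum-infected erythrocytes (0.3% parasitemia, 2.5% hematocrit final) were exposed to compounds for 72 h at 37 C in 5% CO2, then lysed with SYBR Green buffer overnight at room temperature; parasite DNA fluorescence was normalized to artemisinin and DMSO controls.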

CP201 = system: CP201
Summary of the method: as §1

CP203 = system: CP203
Summary of the method: as §1

CP211 = system: CP211
Summary of the method: as §1

CP215 = system: CP215
Summary of the method: as §1

CP217 = system: CP217
Summary of the method: as §1

CP237 = system: CP237
Summary of the method: as §1

CP238 = system: CP238
Summary of the method: as §1

CP247 = system: CP247
Summary of the method: as §1

CP250 = system: CP250
Summary of the method: as §1

CP252 = system: CP252
Summary of the method: as §1

CP256 = system: CP256
Summary of the method: as §1

CP260 = system: CP260
Summary of the method: as §1

CP262 = system: CP262
Summary of the method: as §1

CP265 = system: CP265
Summary of the method: as §1

CP266 = system: CP266
Summary of the method: as §1

CP268 = system: CP268
Summary of the method: as §1

CP269 = system: CP269
Summary of the method: as §1

CP286 = system: CP286
Summary of the method: as §1

CP291 = system: CP291
Summary of the method: as §1

Measured: Potency

C=CC(=O)O
inactive: all assays above

O=C(NNCNNC(=O)c1ccncc1)c1ccncc1
inactive: all assays above

CN1CCC(OC(=O)C(Oc2ccc(Cl)cc2)Oc2ccc(Cl)cc2)CC1
inactive: all assays above

Cc1ncc(C[n+]2csc(CCOP(=O)(O)OP(=O)(O)O)c2C)c(N)n1
inactive: all assays above

Oc1cc(O)cc(O)c1
inactive: all assays above

CC(CC=O)CCCC(C)(C)O (stereo not given)
inactive: all assays above

CC(C)O
inactive: all assays above

S=C1SCN(Cc2ccccc2)CN1Cc1ccccc1
inactive: all assays above

CN[C@@H]1[C@H](O[C@H]2[C@H](O[C@H]3[C@H](O)[C@@H](O)[C@H](N=C(N)N)[C@@H](O)[C@@H]3N=C(N)N)O[C@@H](C)[C@]2(O)C=O)O[C@@H](CO)[C@H](O)[C@H]1O
inactive: all assays above

CCCCC(CC)COS(=O)(=O)O (stereo not given)
inactive: all assays above

C=CCOc1ccc(CC(=O)O)cc1Cl
inactive: all assays above

CN1C(=O)OC(C)(C)C1=O
inactive: all assays above

O=S(=O)(O)CC(S)CS (stereo not given)
inactive: all assays above

CO/N=C(/C(=O)N[C@@H]1C(=O)N2C(C(=O)O)=C(COC(N)=O)CS[C@H]12)c1ccco1
inactive: all assays above

CC(C)CCC[C@@H](C)[C@H]1CC[C@H]2[C@@H]3CC=C4C[C@@H](O)CC[C@]4(C)[C@H]3CC[C@]12C
inactive: all assays above

CC(C)CCCC(C)NC(C)C (stereo not given)
inactive: all assays above

CCOC(C)OCC
inactive: all assays above

Cc1cc(=O)c(C(=O)N[C@@H](C(=O)N[C@@H]2C(=O)N3C(C(=O)O)=C(CSc4nnnn4C)CS[C@H]23)c2ccc(O)cc2)c[nH]1
inactive: all assays above

CC1CC(OC(=O)C(O)c2ccccc2)CC(C)(C)C1 (stereo not given)
inactive: all assays above

C=CCCCCCCCCC(=O)OC
inactive: all assays above

[O]=[Bi][O]C(=O)[O][Bi]=[O]
inactive: all assays above

OC1OC[C@@H](O)[C@H](O)[C@@H]1O (stereo not given in full)
inactive: all assays above

CCOc1ccc(S(=O)(=O)O)c2cccnc12
inactive: all assays above

CC(C)[C@H](N)C(=O)OCC(CO)OCn1cnc2c(=O)[nH]c(N)nc21 (stereo not given in full)
inactive: all assays above

NCC[C@H](O)C(=O)N[C@@H]1C[C@H](N)[C@@H](O[C@H]2O[C@H](CN)[C@@H](O)[C@H](O)[C@H]2O)[C@H](O)[C@H]1O[C@H]1O[C@H](CO)[C@@H](O)[C@H](N)[C@H]1O
inactive: all assays above

O=C(CCCCCCCCCCCCC1CCCC1)Nc1ccc(S(=O)(=O)c2ccc(NC(=O)CCCCCCCCCCCCC3CCCC3)cc2)cc1
inactive: all assays above

FC(F)(F)C(F)(F)C(F)(F)C(F)(F)C(F)(F)C(F)(F)F
inactive: all assays above
